Inconclusive results are not listed. The source made the active and inactive calls. Calls follow the shape of the dose curve; as a rule, active = well fitted curve in the direction sought with a large enough effect; inconclusive = small, poorly fitted or top-dose-only effect, or another doubt; inactive = no such curve, though single readings can be large; an effect the other way counts as inactive or inconclusive.
Tests used:
[1] = Cellular Toxicity (caspase-3) Mesangial (AID 660); conditions: mesangial cells, normalized: DMSO 0%, 100 µM tamoxifen 100%; at 91.7 µM (top of the series);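 also: combined caspase 3 and 7 activity read by Caspase-Glo luminescence; cells exposed to compound for 16 h before the caspase read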
How it was run: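 Seed cells derived from normal human renal glomeruli, incubate 5 h, add compounds across concentrations and incubate 16 h at 37 °C. Caspase 3/7 activation is then quantified by luciferase light, with AC50 derived by Hill modeling.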

[2] = Cellular Toxicity (caspase-3) SK-N-SH (AID 661);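 also: 0% = DMSO basal and 100% = 10 µM staurosporine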
How it was run: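 Cells were seeded and incubated 5 hr at 37 °C, dosed with compound over a concentration range for 16 hr, then given Caspase-Glo 3/7 reagent for 1 hr at room temperature before luminescence reading.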

[3] = Cellular Toxicity (caspase-3) H-4-II-E (AID 663); conditions: H-4-II-E rat hepatoma, scaled: DMSO 0%, 100 µM tamoxifen 100%; at 92.2 µM (top of the series);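 also: cells exposed to compound for 16 hr before readout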
How it was run: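 Caspase 3/7 activation measured in H-4-II-E cells in complete culture medium after 16 hr treatment at 37 °C, using luciferase-coupled substrate readout; AC50 values come from Hill-equation fits of normalized concentration-response data.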

[4] = Cellular Toxicity (caspase-3) Hek293 (AID 664); conditions: HEK293 caspase-3 activation, DMSO = 0%, 100 µM tamoxifen = 100%; at 92.2 µM (top of the series);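 also: cells exposed to compound for 16 h at 37 °C before readout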
How it was run: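 qHTS, HEK293 (human embryonic kidney), 16 h cpd exposure in complete medium. Caspase-3/7 activation = luminescence increase; normalized to DMSO/100 uM tamoxifen; Hill-fit AC50.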

[5] = Cellular Toxicity (caspase-3) N2a (AID 665);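 also: compound exposure lasted 16 h at 37 °C before readout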
How it was run: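 Caspase-3/7 activation, measured as increased luminescence from aminoluciferin release, is quantified in mouse N2a cells exposed to compounds for 16 h. Values are normalized to DMSO and 10 uM staurosporine, with AC50 derived by Hill modelling.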

[6] = Cellular Toxicity (caspase-3) NIH 3T3 (AID 666);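 also: caspase signal read after 16 h compound exposure; 0% = DMSO basal and 100% = 100 µM tamoxifen stimulation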
How it was run: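 Cells were plated at 1000 per well and incubated 5 hr at 37°C, then compound was added for 16 hr. Caspase-Glo 3/7 reagent followed for 20 min at room temperature before luminescence was read.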

[7] = Cellular Toxicity (caspase-3) Renal Proximal Tubule (AID 667); conditions: Potency: caspase-3 activation;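 also: cells exposed to compound for 16 hours at 37 °C before detection; 0% = DMSO basal and 100% = 10 µM staurosporine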
How it was run: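 Freshly isolated primary rat kidney proximal tubule cells, 1000/well, treated 16 hr at 37 °C, then Caspase-Glo 3/7 luminescence after 1 hr. Normalized to DMSO and 10 uM staurosporine; AC50 from Hill fit.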

[8] = biological target: Cytochrome P450 3A4 (Homo sapiens) (UniProt P08684); test: qHTS Assay for Activators of Cytochrome P450 3A4 (AID 885); also: nearly all actives have a fitted effect of over 65% in size
Sequence of Cytochrome P450 3A4 (Homo sapiens) (P08684 whole entry, looked up): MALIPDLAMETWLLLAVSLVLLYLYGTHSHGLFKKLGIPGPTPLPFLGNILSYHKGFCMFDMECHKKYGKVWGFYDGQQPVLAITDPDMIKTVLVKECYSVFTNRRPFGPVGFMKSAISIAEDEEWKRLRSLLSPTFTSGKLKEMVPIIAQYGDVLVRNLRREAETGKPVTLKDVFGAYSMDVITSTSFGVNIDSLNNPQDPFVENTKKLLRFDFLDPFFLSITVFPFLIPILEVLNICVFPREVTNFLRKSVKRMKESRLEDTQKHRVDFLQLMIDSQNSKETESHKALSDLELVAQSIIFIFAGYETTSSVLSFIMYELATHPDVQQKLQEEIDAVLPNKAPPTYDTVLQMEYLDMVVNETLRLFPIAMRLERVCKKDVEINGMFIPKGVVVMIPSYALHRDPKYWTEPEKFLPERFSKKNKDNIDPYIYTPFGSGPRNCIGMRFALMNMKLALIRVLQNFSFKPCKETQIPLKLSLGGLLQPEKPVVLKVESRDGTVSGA
How it was run: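 Human CYP3A4 dealkylates Luciferin-PPXE to luciferin, which luciferase detection converts to light. Substrate was at its KM (25uM), buffer 200mM KPO4, reaction 60 min at RT.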

[9] = Cell Viability - LYMP2-001 (AID 921);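 also: 0% = DMSO only and full inhibition = tetraoctylammonium bromide control wells; nearly all actives have a fitted effect of over 70% in size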
How it was run: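 Human lymphoblastoid LYMP2-001 cells, 2500 per well, in complete medium, treated 24 h at 37 C. Viability from cellular ATP by CellTiter-Glo luminescence; AC50 from Hill-equation fits of qHTS concentration-response.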

[10] = MultiTox-Fluor Cytotoxicity Assay - LYMP1-001 - Dead Cells (AID 946);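 also: 0% = DMSO and 100% = tetraoctylammonium bromide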
How it was run: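 LYMP1-001 lymphoblastoid cells (2500/well) treated 16 h at 37 C. Dead-cell protease cleavage of bis-AAF-R110 read at Ex/Em 485/520. Normalized to DMSO and 15 uM tetraoctylammonium bromide; AC50 from Hill fits.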

[11] = MultiTox-Fluor Cytotoxicity Assay - LYMP1-001 - Live Cells (AID 947);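 also: 0% = DMSO only and full inhibition = tetraoctylammonium bromide control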
[12] = Cell Viability - LYMP1-002 - Assay at 16 hr (AID 948);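 also: 0% = DMSO alone and full effect = 92 µM tetraoctylammonium bromide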
How it was run: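 LYMP1-002 human lymphoblastoid cells, 2500/well, were treated with compounds for 16 hr at 37 C in complete medium. Viability was read as intracellular ATP by CellTiter-Glo luminescence, and AC50 was derived from a Hill fit to concentration-response data.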

[13] = MultiTox-Fluor Cytotoxicity Assay - LYMP1-002 - Live Cells (AID 955); also: % is scaled to controls: 0 for no effect and ±100 for the full control effect
How it was run: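 Cells were seeded at 2500 per well and incubated 5 hr. Compounds were then added for 16 hr at 37 C, followed by MultiTox-Fluor reagent for 60 min at room temperature and fluorescence reading of viable-cell protease signal.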

[14] = MultiTox-Fluor Cytotoxicity Assay - LYMP1-002 - Dead Cells (AID 960);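 also: 0% = DMSO and 100% = tetraoctylammonium bromide; nearly all actives have a fitted effect of over 60% in size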
How it was run: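 Cells were plated, rested 5 hr, then treated with compound dilution series for 16 hr at 37 C. After adding substrate reagent and 60 min at room temperature, dead-cell protease fluorescence gave concentration-response curves fitted by the Hill equation.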

[15] = MultiTox-Fluor Cytotoxicity Assay - LYMP1-003 - Dead Cells (AID 961);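 also: 0% = DMSO and 100% = tetraoctylammonium bromide; nearly all actives have a fitted effect of over 70% in size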
How it was run: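 LYMP1-003 human lymphoblastoid cells (2500/well) exposed to compound 16 h at 37 C in complete medium; dead-cell protease read with bis-AAF-R110 fluorescence (Ex/Em 485/520) after 60 min at room temperature. Normalized to DMSO and 15 uM tetraoctylammonium bromide; AC50 from Hill fit.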

[16] = MultiTox-Fluor Cytotoxicity Assay - LYMP1-003 - Live Cells (AID 962);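 also: 0% = DMSO only and full loss = 92 µM tetraoctylammonium bromide; cytotoxic hits lower the live-cell protease signal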
How it was run: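 Acute cytotoxicity is scored as a drop in live-cell protease activity in human lymphoblastoid LYMP1-003 cells after 16 hr compound exposure at 37 C. AC50 values come from Hill-equation modelling of concentration-response data.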

[17] = Cell Viability - LYMP1-003 - Assay at 24 hr (AID 963);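 also: plate controls were DMSO only for no effect and tetraoctylammonium bromide positive control for full effect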
How it was run: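 Cytotoxicity is scored as a concentration-dependent fall in ATP-linked luciferase signal in human lymphoblastoid LYMP1-003 cells treated 24 hr at 37 C in complete culture medium.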

[18] = Cell Viability - LYMP1-003 - Assay at 40 hr (AID 964); also: % is scaled to controls: 0 for no effect and ±100 for the full control effect; nearly all actives have a fitted effect of over 60% in size
How it was run: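 Luminescent ATP signal (CellTiter-Glo) served as the viability read-out after 40 hr compound treatment of human lymphoblastoid LYMP1-003 cells at 37 C. Decreases in ATP were fitted with the Hill equation to give AC50.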

[19] = Cell Viability - LYMP2-003 (AID 965);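 also: cells exposed to compounds for 24 h before reading; 0% = DMSO only and full effect = 92 µM tetraoctylammonium bromide; nearly all actives have a fitted effect of over 50% in size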
How it was run: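 Human lymphoblastoid LYMP2-003 cells, 2500/well, exposed to compounds for 24 h at 37 C in complete medium. Viability read as intracellular ATP by CellTiter-Glo luminescence; AC50 from Hill-equation fits of qHTS concentration-response data.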

[20] = biological target: Cytochrome P450 3A4 (Homo sapiens) (UniProt P08684); test: qHTS Assay for Inhibitors and Substrates of Cytochrome P450 3A4 (AID 884); also: % is scaled to controls: 0 for no effect and ±100 for the full control effect; nearly all actives have a fitted effect of over 50% in size
How it was run: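 Luminescent readout of luciferin produced by CYP3A4 (20 nM) dealkylation of Luciferin-PPXE, 25 uM (its KM). NADPH-driven reaction ran 60 min at RT after 10 min compound preincubation; data scaled to 57 uM ketoconazole as 100% inhibition.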

COc1ccc(N)c(OC)c1
inactive: caspase-3 activation [1] 0.311% | outcome [2] | caspase-3 activation [3] 1.91% | caspase-3 activation [4] -1.28% | outcome [5] | outcome [6] | Potency [7] | outcome [8] | Potency [9] | outcome [10] | outcome [11] | outcome [12] | outcome [13] | outcome [14] | Potency [15] | Potency [16] | Potency [17] | Potency [18]

Cc1cc([N+](=O)[O-])ccc1N
inactive: caspase-3 activation [1] 0.789% | outcome [2] | caspase-3 activation [3] -0.2% | caspase-3 activation [4] -2.55% | outcome [5] | outcome [6] | Potency [7] | Potency [9] | outcome [10] | outcome [12] | outcome [13] | Potency [15] | Potency [16] | Potency [17] | Potency [18]

CCN(CC)c1cccc(O)c1
inactive: caspase-3 activation [1] -0.898% | outcome [2] | caspase-3 activation [3] 2.1% | caspase-3 activation [4] 0.00739% | outcome [5] | outcome [6] | Potency [7] | outcome [8] | Potency [9] | outcome [10] | outcome [11] | outcome [12] | outcome [13] | Potency [15] | Potency [16] | Potency [17] | Potency [18] | Potency [19]

Cc1cc(C2(c3cc(C)c(O)cc3C)OS(=O)(=O)c3ccccc32)c(C)cc1O
inactive: caspase-3 activation [1] -0.0933% | outcome [2] | caspase-3 activation [3] 2.61% | caspase-3 activation [4] 4.58% | outcome [5] | outcome [6] | Potency [7] | outcome [8] | Potency [9] | outcome [10] | outcome [11] | outcome [12] | outcome [13] | Potency [15] | Potency [16] | Potency [17] | Potency [18] | Potency [19]

CC=C(Cl)Cl
inactive: caspase-3 activation [1] -0.275% | outcome [2] | caspase-3 activation [3] 0.108% | caspase-3 activation [4] 0.136% | outcome [5] | outcome [6] | Potency [7] | Potency [20] | outcome [10] | outcome [11] | outcome [12] | outcome [13] | outcome [14] | Potency [16] | Potency [17] | Potency [18] | Potency [19]

Nc1cccc([N+](=O)[O-])c1
inactive: caspase-3 activation [1] -0.828% | outcome [2] | caspase-3 activation [3] 0.491% | caspase-3 activation [4] 0.377% | outcome [5] | outcome [6] | Potency [7] | Potency [20] | outcome [10] | outcome [11] | outcome [12] | outcome [13] | Potency [15] | Potency [16] | Potency [17] | Potency [18] | Potency [19]

CCc1ccccc1
inactive: caspase-3 activation [1] -1.29% | outcome [2] | caspase-3 activation [3] 1.3% | caspase-3 activation [4] -0.962% | outcome [6] | Potency [7] | Potency [20] | Potency [9] | outcome [10] | outcome [11] | outcome [12] | outcome [13] | outcome [14] | Potency [15] | Potency [16] | Potency [17] | Potency [18] | Potency [19]

O=C1OC(=O)c2c(Br)c(Br)c(Br)c(Br)c21
inactive: caspase-3 activation [1] 0.186% | outcome [2] | caspase-3 activation [3] 0.557% | caspase-3 activation [4] 1.35% | outcome [5] | outcome [6] | Potency [7] | Potency [20] | outcome [10] | outcome [12] | outcome [13] | outcome [14] | Potency [15] | Potency [16] | Potency [17] | Potency [18] | Potency [19]

Cc1cc(C)c(N)cc1C
inactive: caspase-3 activation [1] -0.153% | outcome [2] | caspase-3 activation [3] -1.64% | caspase-3 activation [4] 2.78% | outcome [5] | outcome [6] | Potency [7] | Potency [9] | outcome [10] | outcome [11] | outcome [12] | outcome [13] | outcome [14] | Potency [15] | Potency [16] | Potency [17] | Potency [18] | Potency [19]

CCNc1cc(O)ccc1C
inactive: caspase-3 activation [1] 0.47% | outcome [2] | caspase-3 activation [3] 1.36% | caspase-3 activation [4] 0.389% | outcome [5] | outcome [6] | Potency [7] | outcome [8] | Potency [9] | outcome [10] | outcome [11] | outcome [12] | outcome [13] | outcome [14] | Potency [15] | Potency [16] | Potency [17] | Potency [18] | Potency [19]

S=C([S-])NCCNC(=S)[S-].[Zn+2]
inactive: caspase-3 activation [1] -0.549% | outcome [2] | caspase-3 activation [3] -1.93% | caspase-3 activation [4] 3% | outcome [5] | outcome [6] | Potency [7] | outcome [8] | Potency [9] | outcome [12] | outcome [13] | outcome [14] | Potency [15] | Potency [16] | Potency [17] | Potency [18] | Potency [19]

C=CCn1c(=O)n(CC=C)c(=O)n(CC=C)c1=O
inactive: caspase-3 activation [1] -1.07% | outcome [2] | caspase-3 activation [3] 0.22% | caspase-3 activation [4] -1.6% | outcome [5] | outcome [6] | Potency [7] | Potency [9] | outcome [10] | outcome [11] | outcome [12] | outcome [13] | outcome [14] | Potency [16] | Potency [17] | Potency [18] | Potency [19]

C[C@@H]1CC2(OC3C[C@@]4(C)C5=CC[C@H]6C(C)(C)C(O[C@@H]7OC[C@@H](O)[C@H](O)[C@H]7O)CC[C@@]67C[C@@]57CC[C@]4(C)C31)OC(O)C1(C)OC21 (stereo not given in full)
inactive: caspase-3 activation [1] -0.636% | outcome [2] | caspase-3 activation [3] 1.92% | caspase-3 activation [4] 2.55% | outcome [5] | outcome [6] | Potency [7] | outcome [8] | Potency [9] | outcome [10] | outcome [12] | outcome [13] | Potency [15] | Potency [16] | Potency [17] | Potency [18] | Potency [19]

C/C(C=O)=C/c1ccccc1
inactive: caspase-3 activation [1] -0.174% | outcome [2] | caspase-3 activation [3] -1.36% | caspase-3 activation [4] 0.188% | outcome [5] | outcome [6] | Potency [7] | Potency [20] | outcome [10] | outcome [11] | outcome [12] | outcome [13] | Potency [15] | Potency [16] | Potency [17] | Potency [18] | Potency [19]

Cc1c(N)cccc1[N+](=O)[O-]
inactive: caspase-3 activation [1] 0.18% | outcome [2] | caspase-3 activation [3] -0.123% | caspase-3 activation [4] 1.08% | outcome [6] | Potency [7] | Potency [20] | Potency [9] | outcome [10] | outcome [11] | outcome [12] | outcome [13] | outcome [14] | Potency [16] | Potency [17] | Potency [18] | Potency [19]

From PubChem BioAssay (NCATS)
